PI5P4K alpha inh: blocks human PI5P4K alpha kinase activity | P48426 | PI5P4Kalpha enzyme, ADP-Glo luminescence, 60 min; active compounds read low | max response, % | 330,000 tested, 1.2% active | AID 652105; active = max response of -50% or lower; inconclusive = between -30% and -50%; inactive = -30% or higher; also: value at the top dose of about 77 µM; % is scaled to controls: 0 for no effect and ±100 for the full control effect
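Enzyme plus substrate dispensed, test compounds pinned in, then ATP (5 microM final) added. After 60 min at RT, ADP-Glo reagent 1 for 45 min and reagent 2 for 30 min preceded luminescence imaging.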
HP1b binding inh: HP1-beta chromodomain-methylated histone interaction inhibition; P83916; AlphaScreen HP1-beta / biotin-H3K9me3 peptide binding; Potency, µM (highest dose often 114 µM), without a hit: top-dose activity change, negative = inhibition, usual class: inhibitors; 390,000 tested, 0.56% active; also: potency is read from the fitted curve at half-maximal effect; nearly all actives have a fitted effect of over 70% in size
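AlphaScreen: HP1-beta (50 nM) preformed 30 min with biotin-H3(1-18)K9me3 peptide (50 nM) in PBS pH 7.4, 0.01% Tween-20. Compound added for 30 min at RT, then streptavidin donor/nickel chelate acceptor beads (10 ug/mL) for 30 min.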
BAZ2B inh: inhibitors of human BAZ2B bromodomain | Q9UIF8 | AlphaScreen BAZ2B-H3K14Ac peptide displacement | Potency, µM (series often up to 114 µM), inactives show at the top dose activity change, negative = inhibition, actives largely listed as inhibitors | 360,000 tested, 4.4% active; also: potency is read from the fitted curve at half-maximal effect; % is scaled to controls: 0 for no effect and ±100 for the full control effect; nearly all actives have a fitted effect of over 60% in size
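BAZ2B (50 nM) with biotin-H3(5-23)K14Ac peptide (50 nM) in PBS pH 7.4, 0.01% Tween-20, preformed 30 min, then compound 30 min at room temperature; top concentration 110uM. AlphaScreen streptavidin donor/nickel chelate acceptor beads (10 ug/mL final), 20 min dark, signal read.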
JMJD2A Tudor inh: blocks the human JMJD2A Tudor domain | O75164 | AlphaScreen JMJD2A-Tudor / H3K4me3 peptide binding | Potency, µM (series often up to 114 µM), for the others: at the highest dose activity change, negative = inhibition, usual class: inhibitors | 390,000 tested, 4.4% active; also: potency is read from the fitted curve at half-maximal effect; % is scaled to controls: 0 for no effect and ±100 for the full control effect; nearly all actives have a fitted effect of over 50% in size
Target sequence (O75164 whole entry, looked up, the tested form may be a part): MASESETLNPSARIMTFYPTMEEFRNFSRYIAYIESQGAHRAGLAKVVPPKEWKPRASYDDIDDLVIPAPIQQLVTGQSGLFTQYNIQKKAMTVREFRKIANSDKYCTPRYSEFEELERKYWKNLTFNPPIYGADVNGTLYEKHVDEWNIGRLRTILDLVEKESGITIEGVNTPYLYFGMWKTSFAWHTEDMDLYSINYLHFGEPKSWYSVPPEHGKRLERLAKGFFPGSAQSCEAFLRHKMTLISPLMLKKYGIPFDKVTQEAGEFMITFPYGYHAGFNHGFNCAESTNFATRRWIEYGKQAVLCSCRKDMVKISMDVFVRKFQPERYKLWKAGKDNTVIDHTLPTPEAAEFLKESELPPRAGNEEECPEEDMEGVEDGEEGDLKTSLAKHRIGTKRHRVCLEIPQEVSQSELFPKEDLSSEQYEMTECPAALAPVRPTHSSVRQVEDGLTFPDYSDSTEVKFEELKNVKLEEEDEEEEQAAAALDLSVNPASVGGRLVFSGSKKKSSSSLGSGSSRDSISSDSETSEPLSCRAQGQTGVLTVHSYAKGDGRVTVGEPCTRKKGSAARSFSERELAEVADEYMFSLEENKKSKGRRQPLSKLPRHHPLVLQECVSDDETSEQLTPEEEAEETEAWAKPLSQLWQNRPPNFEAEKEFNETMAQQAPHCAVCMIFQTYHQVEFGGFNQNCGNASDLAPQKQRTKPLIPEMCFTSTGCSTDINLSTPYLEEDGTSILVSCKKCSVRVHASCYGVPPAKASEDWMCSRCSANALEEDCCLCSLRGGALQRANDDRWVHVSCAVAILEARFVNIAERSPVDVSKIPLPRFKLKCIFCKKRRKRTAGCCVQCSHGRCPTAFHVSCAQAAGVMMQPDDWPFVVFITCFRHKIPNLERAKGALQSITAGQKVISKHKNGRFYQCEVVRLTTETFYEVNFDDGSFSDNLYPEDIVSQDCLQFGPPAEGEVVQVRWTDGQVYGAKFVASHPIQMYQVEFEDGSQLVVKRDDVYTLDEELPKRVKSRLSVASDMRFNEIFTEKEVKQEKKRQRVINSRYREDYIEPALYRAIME
PLK1 PBD block: PLK1 (human) polo-box domain binding inhibition | P53350 | Plk1 PBD binding of FITC phosphopeptide, fluorescence polarization | Potency, µM, without a hit: max response, negative = inhibition, usual class: inhibitors | 360,000 tested, 2.8% active | AID 720504; also: potency is read from the fitted curve at half-maximal effect; series mostly up to about 57 µM; % is scaled to controls: 0 for no effect and ±100 for the full control effect; nearly all actives have a fitted effect of over 65% in size
G9a inh: blocks human histone lysine methyltransferase G9a | Q96KQ7 | G9a H3K9 monomethylation, AlphaScreen, 2 h | Potency, µM (titrated, usually from 102 µM), without a hit: top-dose activity, negative = inhibition, usual class: inhibitors | 350,000 tested, 8.8% active | AID 504332; also: potency is read from the fitted curve at half-maximal effect; % is scaled to controls: 0 for no effect and ±100 for the full control effect; nearly all actives have a fitted effect of over 75% in size
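Quantitative HTS format: methyltransferase activity on a biotin-tagged H3K9 peptide is measured by AlphaScreen, using a rabbit anti-monomethyl-H3K9 antibody with streptavidin donor and anti-IgG acceptor beads. Final levels are 20 nM enzyme, 500 nM peptide, 20 uM SAM; 2 h RT.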
* hit, by the source's call; [ ] = dose if it differs, or a comment. Most compounds without a hit are left out; they make up all but 12% or so of the library. Unless noted, calls follow the shape of the dose curve; as a rule, active = well fitted curve in the direction sought with a large enough effect; inconclusive = small, poorly fitted or top-dose-only effect, or another doubt; inactive = no such curve, though single readings can be large; an effect the other way counts as inactive or inconclusive.

Results for Cc1ccc([C@@H]2C[C@H]3CN(Cc4cccc(Cl)c4)C(=O)[C@]34CCCN24)o1 ?
PI5P4K alpha inh: 0.1; HP1b binding inh: 16.8%[57 µM]; BAZ2B inh: inconclusive; JMJD2A Tudor inh: -8.5%; PLK1 PBD block: inconclusive; G9a inh: inconclusive

How did CSc1nc2cc(Oc3cccc(Cl)c3Cl)c(Cl)cc2[nH]1 do in these assays?
PI5P4K alpha inh: 28.8; HP1b binding inh: 36.9%; BAZ2B inh: -20.7%; JMJD2A Tudor inh: -10.3%; PLK1 PBD block: -3.3%; G9a inh: inconclusive

What do the screens show for `COc1ccc(C2/C=C\CN(S(=O)(=O)CC34CCC(CC3=O)C4(C)C)CC(=O)N2Cc2ccc(F)cc2)cc1` (stereo not given)?
HP1b binding inh: 43.4%; JMJD2A Tudor inh: -16.6%

Results for CCCCc1ccc(N=N/C(C(=O)Nc2ccc(NC(C)=O)cc2OC)=C(/C)O)cc1 ?
PI5P4K alpha inh: 16.4; HP1b binding inh: -20.4%; BAZ2B inh: inconclusive; JMJD2A Tudor inh: inconclusive; PLK1 PBD block: -7.2%; G9a inh: 35.5µM*

How did COc1ccccc1N1CCN(c2ccc([N+](=O)[O-])cc2Cl)CC1 do in these assays?
PI5P4K alpha inh: 19.3; HP1b binding inh: inconclusive; BAZ2B inh: inconclusive; JMJD2A Tudor inh: inconclusive; PLK1 PBD block: -15.5%; G9a inh: 3.16µM*

What do the screens show for `Cc1ccc(NC(=O)c2oc3c(c2C)-c2[nH]ncc2CC3)c(Cl)c1`?
HP1b binding inh: -5.7%; BAZ2B inh: -32.4%; JMJD2A Tudor inh: inconclusive; G9a inh: inconclusive

Results for CC(C)C[C@H]1CN(CCCC[C@H]2CNC(=O)C(=O)N2CCC2CCCCC2)C(=O)C(=O)N1CC1CCCCC1 ?
PI5P4K alpha inh: 0.0; PLK1 PBD block: -3.7%

Results for CCN1C(=NCCOC)N[C@@H](c2cccc(C(F)(F)F)c2)C(C(=O)OC)=C1C ?
PI5P4K alpha inh: -4.2; HP1b binding inh: 32.2%; BAZ2B inh: inconclusive; JMJD2A Tudor inh: 15.8µM*; PLK1 PBD block: -13.0%

What do the screens show for `CCc1ccc(NC(=O)C2CCN(S(=O)(=O)c3c(C)noc3/C=C/c3cccs3)CC2)cc1`?
HP1b binding inh: 26.6%; JMJD2A Tudor inh: -5.3%; G9a inh: 7.3%[59 µM]

How did Cc1ccc(C(=O)Nc2ccccc2C(=O)NC(Cc2ccccc2)C(=O)O)cc1 (stereo not given) do in these assays?
PI5P4K alpha inh: -2.0; HP1b binding inh: 29.3%; BAZ2B inh: inconclusive; JMJD2A Tudor inh: -8.3%[11.4 µM]; PLK1 PBD block: -11.0%; G9a inh: -3.3%[59 µM]

Results for O=S(=O)(Cc1ccccc1)N1CCN(Cc2ccc3c(c2)OCO3)CC1 ?
PI5P4K alpha inh: 4.3; HP1b binding inh: 31.5%; BAZ2B inh: -6.3%; JMJD2A Tudor inh: inconclusive; PLK1 PBD block: -22.3%; G9a inh: -0.5%[59 µM]

What do the screens show for `COc1ccccc1C(=O)N1CCN(C(=O)COc2cccc(C)c2)CC1`?
PI5P4K alpha inh: 6.5; HP1b binding inh: 3.0%; BAZ2B inh: 12.9%; JMJD2A Tudor inh: -4.5%; PLK1 PBD block: -13.5%; G9a inh: -67.9%

How did CC(=O)N1CCCc2cc(S(=O)(=O)CCC(=O)N3CCN(c4cccc(C)c4)C(C)C3)ccc21 (stereo not given) do in these assays?
PI5P4K alpha inh: 3.0; HP1b binding inh: -24.7%; BAZ2B inh: 50.1µM*; JMJD2A Tudor inh: 56.2µM*; PLK1 PBD block: -17.7%; G9a inh: 50.1µM*

Results for CCCS(=O)(=O)C/C(N)=N/OC(=O)c1ccccc1Cl ?
PI5P4K alpha inh: -1.4; HP1b binding inh: 10.5%; BAZ2B inh: -31.9%; JMJD2A Tudor inh: -9.5%; PLK1 PBD block: -15.6%; G9a inh: 39.8µM*

Results for COc1ccc(CC(=O)N2CCc3cc(OC)c(OC)cc3C2COc2ccc(F)cc2)cc1 (stereo not given) ?
HP1b binding inh: 8.8%; BAZ2B inh: inconclusive; JMJD2A Tudor inh: inconclusive; G9a inh: -6.0%[59 µM]

How did COc1ccccc1Nc1nc(-c2ccccc2)c(CC(=O)O)s1 do in these assays?
HP1b binding inh: 23.9%; BAZ2B inh: -25.0%; JMJD2A Tudor inh: -13.8%; G9a inh: inconclusive

What do the screens show for `Cc1ccc(C2/C(=C(\O)c3ccc4c(c3)OCCO4)C(=O)C(=O)N2CCCN(C)C)o1` (stereo not given)?
BAZ2B inh: -33.4%; G9a inh: 44.7µM*

What do the screens show for `COc1ccc(CC(N)C(=O)N[C@H]2[C@@H](O)[C@H](n3cnc4c(N(C)C)ncnc43)O[C@@H]2CO)cc1` (stereo not given in full)?
G9a inh: -5.2%[59 µM]

What do the screens show for `Cc1cccc(OCCn2cnc(Cl)c2Cl)c1`?
PI5P4K alpha inh: 8.1; HP1b binding inh: -18.5%; BAZ2B inh: 28.2µM*; JMJD2A Tudor inh: -19.3%; PLK1 PBD block: -5.4%; G9a inh: -44.1%

Results for CC(=O)N1CCN(S(=O)(=O)c2ccc(F)c(Cl)c2)CC1 ?
PI5P4K alpha inh: 3.5; HP1b binding inh: 21.0%; JMJD2A Tudor inh: -1.5%; PLK1 PBD block: -1.9%; G9a inh: 15.9%

How did Cc1ccc2[nH]c(=O)c(Cc3ccccc3)c(O)c2c1 do in these assays?
PI5P4K alpha inh: -12.0; HP1b binding inh: 44.4%; BAZ2B inh: inconclusive; JMJD2A Tudor inh: -3.0%[11.4 µM]; PLK1 PBD block: -6.9%; G9a inh: 8.91µM*

Results for Cc1ccc2nc(Nc3ccc(C)c(F)c3)c3nncn3c2c1 ?
HP1b binding inh: 25.0%; BAZ2B inh: 3.4%; JMJD2A Tudor inh: 0.7%; G9a inh: 11.7%[59 µM]

What do the screens show for `CCOC(=O)c1c(NC(=O)COc2ccc(Cl)cc2C)sc2c1CCCCC2`?
HP1b binding inh: inconclusive; BAZ2B inh: -6.1%; JMJD2A Tudor inh: -19.6%; G9a inh: 6.31µM*

What do the screens show for `C/C(=N\NC(=O)c1cc(C2CC2)nc2ccccc12)c1ccc(C)s1`?
PI5P4K alpha inh: 2.0; HP1b binding inh: 35.9%; BAZ2B inh: -9.9%; JMJD2A Tudor inh: -2.8%; PLK1 PBD block: 1.7%; G9a inh: 39.8µM*

Results for CCCCN(CC(=O)NC1CCCC1)C(=O)C(=O)Nc1ccc2c(c1)OCCO2 ?
PI5P4K alpha inh: 2.1; HP1b binding inh: 4.6%; BAZ2B inh: 0.2%; JMJD2A Tudor inh: 79.4µM*; PLK1 PBD block: inconclusive; G9a inh: 6.8%

How did Cc1cc(OCC(=O)NNC(=O)c2cccs2)ccc1Br do in these assays?
PI5P4K alpha inh: 3.1; HP1b binding inh: -5.2%; BAZ2B inh: -11.3%; JMJD2A Tudor inh: -12.4%; PLK1 PBD block: -2.7%; G9a inh: 10.8%

Results for Cc1cc(C(=O)NN=C2CCCC2)c2ccccc2n1 ?
PI5P4K alpha inh: -2.5; HP1b binding inh: 6.1%; BAZ2B inh: -5.8%; JMJD2A Tudor inh: 11.2µM*; PLK1 PBD block: -16.4%; G9a inh: -23.3%

How did CCOC(=O)CN1c2ccccc2NC(=O)CC1C (stereo not given) do in these assays?
PI5P4K alpha inh: 8.0; HP1b binding inh: 47.6%; BAZ2B inh: -0.4%; JMJD2A Tudor inh: -24.6%; PLK1 PBD block: -16.2%; G9a inh: 44.7µM*

Source: PubChem (National Center for Advancing Translational Sciences (NCATS))
